From PubChem BioAssay AID1159580 (chemical genetic matrix, 2015)
“And” between values parts separate entries of the source, which are not always exact repeats. Equal values may be shown once. About 2,000 (36%) of roughly 5,500 compounds were called active. Another 18% or so got no clear call; they are omitted. Cut-off read from the data, not from the text of the source: active = normalized growth mostly below about 0.91 (no sharp cut-off); inconclusive = no clear call, values can overlap the other calls; inactive = mostly above about 0.92. This is one part of the list.

Test: chemical genetic growth profiling, strain panel (AID 1159580);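 note: tested at 20 µM; growth read once vehicle control cultures reached saturation at 30 °C; 1 = growth at the plate median or of vehicle wells; lower values mean less growth of the strain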
Details: S. cerevisiae deletion strains, growth OD

Measured: normalized growth

CNC[C@@H](O)c1ccc(O)c(O)c1
inactive: locus YAL013W, strain DEP1, active compounds read low 0.993 | locus YAL021C, strain ccr4, active compounds read low 1 | locus YAL026C, strain drs2, active compounds read low 0.984 | locus YAL030W, strain snc1, active compounds read low 1 | locus YBL061C, strain skt5, active compounds read low 1 | locus YBR009C, strain hhf1, active compounds read low 0.997 | locus YBR021W, strain FUR4, active compounds read low 1.02 | locus YBR023C, strain chs3, active compounds read low 1.01 | locus YBR171W, strain sec66, active compounds read low 1 | locus YBR229C, strain ROT2, active compounds read low 0.96 | locus YBR231C, strain swc5, active compounds read low 0.991 | locus YBR279W, strain paf1, active compounds read low 1 | locus YCL011C, strain gbp2, active compounds read low 1.02 | locus YCL016C, strain dcc1, active compounds read low 1.02 | locus YCL029C, strain bik1, active compounds read low 0.984 | locus YCL061C, strain MRC1, active compounds read low 1.01 | locus YCL069W, strain vba3, active compounds read low 1.01 | locus YCR088W, strain abp1, active compounds read low 1.01 | locus YDL005C, strain med2, active compounds read low 0.997 | locus YDL035C, strain GPR1, active compounds read low 0.981 | locus YDL040C, strain nat1, active compounds read low 1 | locus YDL074C, strain BRE1, active compounds read low 0.984 | locus YDL101C, strain DUN1, active compounds read low 0.986 | locus YDL185W, strain tfp1, active compounds read low 0.966 | locus YDL192W, strain arf1, active compounds read low 0.979 | locus YDR001C, strain nth1, active compounds read low 1.01 | locus YDR069C, strain doa4, active compounds read low 0.989 | locus YDR101C, strain arx1, active compounds read low 0.982 | locus YDR137W, strain rgp1, active compounds read low 1.03 | locus YDR159W, strain sac3, active compounds read low 1 | locus YDR162C, strain NBP2, active compounds read low 0.977 | locus YDR195W, strain ref2 0.989 | locus YDR297W, strain sur2, active compounds read low 0.995 | locus YDR318W, strain mcm21, active compounds read low 0.983 | locus YDR334W, strain swr1, active compounds read low 0.993 | locus YDR335W, strain msn5, active compounds read low 1 | locus YDR388W, active compounds read low 0.99 | locus YDR392W, strain spt3, active compounds read low 0.93 | locus YDR502C, strain sam2, active compounds read low 0.996 | locus YEL003W, strain gim4, active compounds read low 1 | locus YEL037C, strain rad23, active compounds read low 1 | locus YEL061C, strain CIN8 (second series), active compounds read low 1.01 | locus YEL061C, strain CIN8, active compounds read low 0.978 | locus YER015W, strain faa2, active compounds read low 1.01 | locus YER016W, strain bim1, active compounds read low 1.01 | locus YER110C, active compounds read low 0.984 | locus YER111C, strain swi4, active compounds read low 1.02 | locus YER155C, strain BEM2 (second series), active compounds read low 0.988 | locus YER155C, strain BEM2, active compounds read low 1 | locus YER167W, strain BCK2, active compounds read low 1.01 | locus YFR010W, strain ubp6, active compounds read low 0.993 | locus YGL078C, strain dbp3, active compounds read low 0.993 | locus YGL086W, strain mad1, active compounds read low 0.977 | locus YGL167C, strain pmr1, active compounds read low 1 | locus YGL173C, strain kem1, active compounds read low 1 | locus YGL227W, strain vid30, active compounds read low 1 | locus YGL240W, strain doc1, active compounds read low 0.989 | locus YGL248W, strain PDE1, active compounds read low 1 | locus YGL253W, strain hxk2, active compounds read low 1.01 | locus YGR135W, strain pre9, active compounds read low 1.04 | locus YGR229C, strain SMI1, active compounds read low 0.99 | locus YGR252W, strain gcn5, active compounds read low 1.02 | locus YHR013C, strain ard1, active compounds read low 1.04 | locus YHR027C, strain rpn1, active compounds read low 1.01 | locus YHR030C, strain SLT2, active compounds read low 0.999 and 1.05 | locus YHR079C, strain IRE1 (second series), active compounds read low 0.951 | locus YHR079C, strain IRE1, active compounds read low 1.04 | locus YHR094C, strain hxt1, active compounds read low 0.977 | locus YHR129C, strain ARP1, active compounds read low 0.999 | locus YHR142W, strain chs7, active compounds read low 1.02 | locus YHR200W, strain rpn10, active compounds read low 0.97 | locus YIL066C, strain RNR3, active compounds read low 0.986 | locus YIL073C, strain SPO22, active compounds read low 1.02 | locus YIL125W, strain kgd1, active compounds read low 0.983 | locus YIR030C, strain dcg1, active compounds read low 0.999 | locus YJL092W, strain hpr5, active compounds read low 1.01 | locus YJL095W, strain BCK1 (second series), active compounds read low 1.01 | locus YJL095W, strain BCK1, active compounds read low 1.03 and 1.07 | locus YJL115W, strain asf1, active compounds read low 0.996 | locus YJL129C, strain trk1, active compounds read low 1 | locus YJL134W, strain LCB3, active compounds read low 0.993 | locus YJL154C, strain vps35, active compounds read low 1 | locus YJL164C, strain tpk1, active compounds read low 0.995 | locus YJL166W, strain qcr8, active compounds read low 1.01 | locus YJL168C, strain set2, active compounds read low 0.987 | locus YJL187C, strain SWE1 (second series), active compounds read low 0.981 | locus YJL187C, strain SWE1, active compounds read low 1 | locus YJR043C, strain POL32, active compounds read low 0.978 | locus YJR066W, strain TOR1, active compounds read low 0.985 | locus YJR075W, strain HOC1, active compounds read low 0.994 | locus YKL009W, strain mrt4, active compounds read low 0.986 | locus YKL068W, active compounds read low 0.977 | locus YKL085W, strain MDH1 (second series), active compounds read low 0.996 | locus YKL085W, strain MDH1, active compounds read low 0.996 | locus YKL160W, strain elf1, active compounds read low 1.03 | locus YKR001C, strain vps1, active compounds read low 0.982 | locus YKR026C, strain gcn3, active compounds read low 1 | locus YKR091W, strain srl3, active compounds read low 1.01 | locus YLL001W, strain dnm1, active compounds read low 1.01 | locus YLL026W, active compounds read low 1 | locus YLL041C, strain sdh2, active compounds read low 1 | locus YLR027C, strain aat2, active compounds read low 1 | locus YLR039C, strain RIC1, active compounds read low 1.03 | locus YLR058C, strain SHM2, active compounds read low 0.984 | locus YLR102C, strain apc9, active compounds read low 0.968 | locus YLR113W, strain HOG1, active compounds read low 1.08 | locus YLR221C, strain rsa3, active compounds read low 1.02 | locus YLR258W, strain gsy2, active compounds read low 1.02 | locus YLR262C, strain YPT6 (second series), active compounds read low 1 | locus YLR262C, strain YPT6, active compounds read low 0.947 | locus YLR268W, strain sec22, active compounds read low 0.972 | locus YLR320W, strain mms22, active compounds read low 1.03 | locus YLR330W, strain CHS5, active compounds read low 0.992 | locus YLR342W, strain FKS1 (second series), active compounds read low 0.999 | locus YLR342W, strain FKS1, active compounds read low 1.01 | locus YLR357W, strain rsc2, active compounds read low 0.957 | locus YLR370C, strain arc18, active compounds read low 1.01 | locus YLR371W, strain rom2, active compounds read low 0.983 | locus YLR384C, strain iki3, active compounds read low 0.999 | locus YLR418C, strain cdc73, active compounds read low 0.996 | locus YML016C, strain PPZ1, active compounds read low 0.994 | locus YML032C, strain rad52, active compounds read low 0.997 | locus YML120C, strain ndi1, active compounds read low 1.03 | locus YML124C, strain tub3, active compounds read low 0.983 | locus YMR058W, strain fet3, active compounds read low 1 | locus YMR078C, strain ctf18, active compounds read low 0.99 | locus YMR125W, strain sto1, active compounds read low 0.991 | locus YMR129W, active compounds read low 1.01 | locus YMR205C, strain PFK2, active compounds read low 1.04 | locus YMR223W, strain ubp8, active compounds read low 1.02 | locus YMR231W, strain pep5, active compounds read low 0.999 | locus YMR263W, strain SAP30, active compounds read low 0.995 | locus YMR307W, strain GAS1, active compounds read low 1.05 | locus YNL067W, strain RPL9B, active compounds read low 0.992 | locus YNL071W, strain lat1, active compounds read low 1.02 | locus YNL153C, strain GIM3, active compounds read low 0.993 | locus YNL183C, strain NPR1, active compounds read low 0.99 | locus YNL209W, strain ssb2, active compounds read low 1 | locus YNL233W, strain BNI4, active compounds read low 0.999 | locus YNL248C, strain rpa49, active compounds read low 1.02 | locus YNL250W, strain rad50, active compounds read low 0.96 | locus YNL271C, strain bni1, active compounds read low 0.988 | locus YNL298W, strain CLA4, active compounds read low 0.979 | locus YNL307C, strain MCK1, active compounds read low 0.905 | locus YNL322C, strain KRE1 (second series), active compounds read low 1.02 | locus YNL322C, strain KRE1, active compounds read low 1 | locus YNR049C, strain mso1, active compounds read low 1 | locus YNR052C, strain pop2, active compounds read low 0.984 | locus YOL012C, strain htz1 0.8 | locus YOL147C, strain pex11, active compounds read low 0.989 | locus YOR001W, strain rrp6, active compounds read low 1.01 | locus YOR061W, strain CKA2, active compounds read low 0.967 | locus YOR069W, strain VPS5, active compounds read low 0.991 | locus YOR070C, strain gyp1, active compounds read low 1 | locus YOR080W, strain dia2, active compounds read low 0.997 | locus YOR083W, strain WHI5, active compounds read low 1.03 | locus YOR106W, strain vam3, active compounds read low 1.02 | locus YOR136W, strain idh2, active compounds read low 0.965 | locus YOR144C, strain elg1, active compounds read low 0.986 | locus YOR184W, strain ser1, active compounds read low 0.982 | locus YOR231W, strain MKK1, active compounds read low 1.07 | locus YOR265W, strain rbl2, active compounds read low 1 | locus YOR270C, strain vph1, active compounds read low 1.05 | locus YOR290C, strain snf2, active compounds read low 0.955 | locus YOR316C, strain cot1, active compounds read low 0.966 | locus YPL051W, strain arl3, active compounds read low 0.998 | locus YPL055C, strain LGE1, active compounds read low 1.02 | locus YPL078C, strain atp4, active compounds read low 1.01 | locus YPL106C, strain sse1, active compounds read low 0.984 | locus YPL240C, strain hsp82, active compounds read low 1.01 | locus YPL256C, strain CLN2, active compounds read low 1.03 | locus YPR119W, strain clb2, active compounds read low 0.968 | locus YPR141C, strain kar3, active compounds read low 0.975 | locus YPR163C, strain tif3, active compounds read low 0.986 | locus YPR167C, strain met16, active compounds read low 0.989 | strain wtn01, active compounds read low 1
